High-throughput results deposited in PubChem BioAssay by University of Kansas High Throughput Screening Laboratory.
Hits are enriched below; roughly 3.6% of the tested compounds scored in any of these assays.
Pf apPOL block: Pf-apPOL DNA polymerase inhibition | Recombinant Pf-apPOL, molecular beacon fluorescence, 1.5 h | inhibition, % at 10 µM | 210,000 compounds, 0.25% hits
mHTT-CaM PPI inh: inhibitors of human mutant huntingtin-calmodulin interaction; AlphaScreen His-mHTT/GST-CaM binding, luminescence; 190,000 compounds, 3.6% hits; AID 1671202; P42858; inhibition, % at 15 µM
A number is an active result; - = inactive; . = no result shown. Rule as the data show it: active = inhibition above about 50%; inactive = the rest.

SMILES	Pf apPOL block	mHTT-CaM PPI inh
COc1ccc(C(=O)Nc2ccc(N(C)C)cc2)cc1[N+](=O)[O-]	-	58
Cc1nc(-c2ccc(C)c(S(=O)(=O)N3CCN(C)CC3)c2)cs1	-	-
Cc1[nH]nc(Nc2ccc(Br)cc2)c1[N+](=O)[O-]	-	-
Cc1ccc(Nc2nc(-c3ccc(F)cc3)cs2)cc1C	-	98
Cc1cc([N+](=O)[O-])nn1CCCC(=O)Nc1cc(Oc2ccc3c(c2)CCC3)cc([N+](=O)[O-])c1	-	-
CC(C)C[C@@H](COc1ccccc1)N1CCN(CCc2ccccc2)CCC1=O	-	84
COc1ccc(C2CC(=O)Oc3cc(OC)ccc32)cc1 (configuration not stated)	-	-
C(=Nc1cccnc1)c1c[nH]c2ccccc12	.	-
O=C(c1cccc(Br)c1)N1CCC(n2c(-c3ccco3)nc3cccnc32)C1 (configuration not stated)	-	87
CC1CCN(S(=O)(=O)c2ccc3[nH]c(=O)cc(C(=O)NCc4ccccn4)c3c2)CC1	-	-
Cc1cccc(C(=O)NCC2CCCO2)c1 (configuration not stated)	-	-
COc1ccc(C2CC(c3ccc(Br)cc3)=NN2C(=O)CCN2CCOCC2)cc1 (configuration not stated)	-	66.0
Cn1nc(C(=O)NCc2ccccc2)c2c1CCN(C(=O)Cc1ccccc1)C2	-	-
CCCCCCN1C[C@H](n2cc(C3CC3)nn2)[C@@H](O)C[C@@H]1c1ccc(Cl)cc1	-	100
Cc1ccc(F)cc1NC(=O)Cn1[nH]c2c(cnc3ccc(F)cc32)c1=O	-	94.9
COc1ccc(N=C2C(=O)Nc3ccc(Cl)cc32)cc1	-	-
CCCN1C(=O)/C(=C\c2nc3ccccc3c(=O)[nH]2)c2cc(Br)ccc21	-	68
C=CCN(C(=O)Cn1c(=O)n(-c2ccc(F)cc2)c(=O)c2sccc21)c1ccccc1	-	-
C/C=C/CSc1nc2nc(C)cc(C)n2n1	.	-
O[C@H]1C[C@H](c2ccc(Cl)cc2)N(Cc2cccs2)C[C@@H]1n1cc(-c2ccc(F)cc2)nn1	-	100
Cc1ccc2ccccc2c1C[N+](C)(C)CC#Cc1ccccc1	.	77
CC(C)C(=O)Nc1cccc(NC(=O)c2cc3ccccc3o2)c1	-	-
COc1ccc(C(=O)Nc2c3c(nn2-c2cccc(C)c2)CSC3)cc1OC	-	-
CN(c1cccc(C(F)(F)F)c1)S(=O)(=O)c1cc2n(c1)CCCNC2=O	-	-
Cc1ccc(Cn2cnc3c2c(=O)n(C2CC2)c(=O)n3-c2ccccc2)cc1	-	-
SMILES	Pf apPOL block	mHTT-CaM PPI inh
N#Cc1c(NC(=O)c2cc3n(n2)C(C(F)(F)F)CC(c2ccco2)N3)sc2c1CCCCC2 (configuration not stated)	-	-
N#Cc1c(NC(=O)Cn2cnc([N+](=O)[O-])n2)sc2c1CCCC2	-	-
O=c1oc2ccc(Cl)cc2cc1-c1nc2ccccc2[nH]1	-	-
O=C(NCCC1=CCCCC1)C(=O)c1c[nH]c2ccccc12	-	-
NC(N)=Nc1nc(-c2ccc(O)c(O)c2)cs1	-	61
O=C(O)CSc1cccc2cccnc12	-	-
O=C1N=c2ccc(Br)cc2=C1c1sc(=O)[nH]c1O	-	-
COc1ccc(NC(=O)c2cc3c(n(-c4ccc(C)cc4)c2=O)CCCC3=O)cc1	-	-
CSC1=NC2CCCCC2N1 (configuration not stated)	.	-
CCc1[nH]nc(-c2ccc(F)c(F)c2)c1NC(=O)COC	-	97
COc1ccc([C@H]2C[C@H](O)[C@@H](n3cc(C4CC4)nn3)CN2Cc2cccs2)cc1	-	94
Cc1cc(C(F)(F)F)nn1CC(=O)Nc1ccc(Cl)cc1Cl	-	-
Cc1nc(C(=O)Nc2ccc(Oc3ccccc3)cc2)c(C)n1C1CCN(C)CC1	-	82
COc1cc(C2CC(=O)Nc3n[nH]c(C)c32)ccc1OCc1ccccc1C (configuration not stated)	-	-
Cc1ccc(N=C(NN)c2ccc3ccccc3n2)cc1	-	-
COc1cccc(S(=O)(=O)N2CCc3nc[nH]c3C2)c1	-	-
Cc1cc(C)n(-c2ccc(Nc3ccc(NC(=O)Nc4ccccc4)cc3)nn2)n1	-	-
COc1cc(CNc2ccc(F)c(Cl)c2)cc([N+](=O)[O-])c1O	-	-
NC(=O)c1c(NC(=O)COc2ccc(Cl)cc2)sc2c1CCCC2	-	-
COc1ccccc1NC=C1C(=O)OC2(CCCCC2)OC1=O	-	-
CC(=O)N1c2c(cc(Br)cc2S(=O)(=O)Nc2cccc(C(F)(F)F)c2)CC1C (configuration not stated)	-	-
O=[N+]([O-])c1cc(S(=O)(=O)N2CCc3ccccc32)ccc1N1CCc2ccccc21	-	74
CCNc1cc(N2CCCC(CCC(=O)Nc3ccc(OC)cc3OC)C2)ncn1 (configuration not stated)	-	-
Cc1ccccc1Cn1cc(SCC(=O)N2CCOCC2)c2ccccc21	-	-
CC(C)C[C@@H](CO)N(Cc1ccccc1)S(=O)(=O)N(Cc1ccccc1)[C@H](CO)CC(C)C	-	93
SMILES	Pf apPOL block	mHTT-CaM PPI inh
Cc1cc(C)cc(NC(=O)c2ccc(-c3cncnc3)nc2)c1	-	-
Cc1ccc(N(C)S(=O)(=O)c2ccc3[nH]cc(C(=O)N4CCC(C)CC4)c(=O)c3c2)cc1C	-	-
O=C1CC(CNS(=O)(=O)c2cccc(C(F)(F)F)c2)CN1c1ccc(Cl)cc1 (configuration not stated)	-	-
CC(=O)NCCc1csc(C2CCN(C(=O)c3cc(C)cc(C)c3)CC2)n1	-	-
CC(NC(=O)c1cc2ccccc2o1)c1ccccc1 (configuration not stated)	-	-
CC(C)C(=O)N1CCCC1COc1ccc(C(=O)NC2CC2)cc1 (configuration not stated)	-	-
Cc1ccc(Cl)cc1N=Cc1nc(-c2ccccc2Br)oc1O	-	-
Cc1cc(C(=O)Nc2nnc(-c3cccs3)o2)no1	-	-
Cc1ccc(S(=O)(=O)N=C2C=CC(=O)C(Br)=C2)cc1	-	59
CCCN1C(=O)Cc2cc(C(=O)N3CCN(c4ccccc4C)CC3)ccc21	-	54.9
O=C(Nc1ccccc1F)N1CCc2nc(-c3ccc(F)cc3)ncc2C1	-	-
COc1cc(OC)cc(C2=Cc3ccccc3C(CC(C)=O)N2c2ccc(-c3cccs3)cc2)c1 (configuration not stated)	-	-
COc1cccc2c1NC(c1ccccc1[N+](=O)[O-])C1CC=CC21 (configuration not stated)	-	73
O=C1C(=O)N(c2nccs2)C(c2cccs2)C1=C(O)c1ccc(Cl)cc1 (configuration not stated)	-	-
COc1cccc(C(=O)NCc2nnnn2C2CCCCC2)c1OC	-	-
